Assay outcomes as filed in PubChem BioAssay.
An excerpt weighted towards active compounds, which were near 1.1% of everything screened.
Insulin prom inh – inhibitors of insulin promoter-driven GFP, primary screen, imaging, TRM-6 cells (human fetal islet line), eGFP reporter, cell count | inhibition, % at 2 µM | reporter expression induced with tamoxifen | 130,000 tested, 0.9% active | AID 1273, 2008;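 active = inhibition above the mean plus 3 SD, with well images judged a real hit on visual review, cut at about 60% in these data, passing the limit was not always enough; inconclusive = inhibition over the cutoff but images rejected on review; inactive = inhibition not above the cutoff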
Efa HMGR inh – inhibitors of E. faecalis class II HMGR, primary screen, biochemical, Enterococcus faecalis; HMG-CoA reductase (Enterococcus faecalis, mvaE); purified E. faecalis HMGR, NADPH absorbance 340 nm kinetic; inhibition, % at 10 µM; 190,000 tested, 0.41% active; AID 1066, 2008;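 active = inhibition above a set limit, the median over all tested compounds plus 3 SD, cut at about 9.5% in these data; inconclusive = no clear call, values can overlap the other calls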;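 also: enzyme runs in reverse so mevalonate oxidation gives rising NADPH absorbance; 0% = complete reaction with DMSO and 100% = background rate lacking mevalonate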
HSV replic up – enhancers of HSV replication in host cells, fold increase, host cell viability | HSV replication augmentation in cells | maximum fold increase | 220,000 tested, 0.005% active | AID 1956, 2009; in the data active = maximum fold increase above about 1.5; inconclusive = no clear call, values can overlap the other calls; tested in PC3 cells
Insulin prom up – insulin promoter activators in MIN6 cells, imaging, high-content screening, mouse beta cells. MIN6 insulin promoter-GFP reporter; active compounds read high. AID 1625, 2009. 190,000 tested, 0.3% active. z-score at 5 µM;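 active = z-score above 3 at 5 µM with at least 500 cells counted in the well; inconclusive = wells under 500 cells, flagged as cytotoxic or low count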
Starred values were filed as active, the others as inactive; i = inactive; u = inconclusive; x = no result given.

SMILES	Insulin prom inh	Efa HMGR inh	HSV replic up	Insulin prom up
Cc1cccc(C)c1OCC(=O)Nn1c(=O)[nH]c2ccccc2c1=O	23.5	10.7*	i	0.98
CCN(Cc1ccncc1)C(=O)CCc1nnc(CCC2CCCCC2)o1	42.9	12.2*	i	0.32
CCS(=O)(=O)n1nc(-c2ccc(Cl)cc2)nc1SC	72.1*	-2.2	i	0.45
CCOC(=O)c1ccc(CSc2nnc(-c3ccncc3)n2N)cc1	27.0	-9.1	i	3.8*
Cc1cc(C(=O)Oc2cccnc2)ccc1[N+](=O)[O-]	83.3*	-3.7	i	-0.21
Oc1ccc(Nc2ccnc3cc(Cl)ccc23)cc1	x	x	i	0.18
CCc1nnc(N2C(=O)c3ccc(Oc4ccc([N+](=O)[O-])cc4)cc3C2=O)s1	x	4.0	i	-0.33
CSc1nc(-c2ccc(Cl)cc2)nn1C(=O)c1ccco1	83.3*	-6.0	i	1.23
CCOc1cc(C(=O)NCCCn2ccnc2)cc(OCC)c1OCC	30.8	1.4	i	0.08
CCn1c(SCC(N)=O)nc2cc(S(=O)(=O)N3CCOCC3)ccc21	6.7	0.8	i	1.5
COc1ccccc1C(=O)N1CCN(CCc2ccccc2)CC1	28.6	0.8	i	-0.69
CCC(C)(NC(=O)c1ccccn1)C(=O)NC1CCCC1 (centres undefined)	x	0.5	i	0.24
COC(=O)C1=C(N)Oc2cc(C)n(C)c(=O)c2C1c1ccc(Cl)cc1 (centres undefined)	-9.4	-4.7	i	0.09
CCCCNC(=O)c1ccccc1NC(=O)CCSc1ccccc1	6.7	15.2*	i	-0.26
CC1CC(C)CN(C(=O)c2cccc3c2-c2ccccc2C3=O)C1 (centres undefined)	x	x	i	3.97*
COC(=O)C1=C(C(=O)OC)[C@@H]2Nc3ccccc3[C@@]23C[C@@H](C(=O)OC)N(C(=O)c2ccco2)C3=N1	x	x	i	x
NC(=O)N/N=C/c1ccccc1OCC(=O)NCc1ccccc1	-13.3	1.7	i	-0.1
Cc1cc(/C=C(\C#N)c2nc3ccccc3[nH]2)c(C)n1C	20.0	-5.4	i	-0.24
CC(C)NC(=S)Nc1ccc2cn[nH]c2c1	-33.3	4.5	i	0.61
Cc1ccccc1C(=O)N1CCN(c2ccc(NC(=O)c3ccco3)cc2Cl)CC1	84.6*	-1.9	i	-1.37
COC(=O)c1ccccc1NC(=O)Cn1c(CCC(=O)O)ccc1-c1cccs1	26.7	2.4	i	0.08
Clc1ccc(Nc2ncn[nH]2)c(Cl)c1	65.7*	-1.8	i	-0.02
CCOC(=O)N1CCN(c2ncnc3c2[nH]c2ccc(OC)cc23)CC1	91.3*	-1.0	i	-0.23
Cc1ccccc1/C=N/Nc1ccnc2cc(Cl)ccc12	80.0*	-2.8	i	-0.27
O=c1c(OC2OC(CO)C(O)C(O)C2O)c(-c2ccc(O)c(O)c2)oc2cc(O)cc(O)c12 (centres undefined)	-20.0	15.5*	i	-0.71
SMILES	Insulin prom inh	Efa HMGR inh	HSV replic up	Insulin prom up
COc1ccc2[nH]c3c(NCCN4CCCCC4)ncnc3c2c1	81.2*	3.3	i	-0.94
O=C1c2ccccc2NC(c2ccc(Cl)cc2Cl)N1O (centres undefined)	-25.0	15.2*	u	0.1
COc1ccc(N2CCN(c3ccc(N4C(=O)CC(C)C4=O)cc3[N+](=O)[O-])CC2)cc1 (centres undefined)	76.9*	-4.7	x	0.05
CCn1cc(C2CC(=O)NC2=O)c2ccccc21 (centres undefined)	x	x	i	0.67
CCCCNc1nc2ccccc2nc1Cl	x	2.2	i	0.3
Clc1ccc2c(N/N=C/c3cccnc3)ccnc2c1	92.9*	-0.5	i	-0.3
COc1ccc(NC(=O)C2CCCC2)cn1	-11.1	-8.5	i	0.41
COC(=O)c1cc(=O)n(Cc2cccs2)c(=Nc2ccc(F)cc2)s1	x	-1.7	i	0.25
CC(C)[C@H](NC(=O)c1cccc(S(=O)(=O)N2CCOCC2)c1)C(=O)Nc1nc2ccccc2s1	-59.5	-3.7	i	-1.16
Cc1ccc(OC(=O)CCC(=O)NC(C)c2ccccc2)cc1 (centres undefined)	8.3	-6.3	x	0.18
CC(C)Nc1nc(NC(C)C)nc(N(C)C(N)=O)n1	72.7*	0.3	i	0.15
O=C(NCCc1ccc(F)cc1)N1CCOCC1	83.3*	-5.0	i	0.36
CCN(CC)S(=O)(=O)c1cccc(-c2nnc(SCCCC(=O)c3ccccc3)o2)c1	x	-1.9	i	-0.17
c1ccc(-n2ncc3c(NCc4ccc5c(c4)OCO5)ncnc32)cc1	-406.2	-10.8	i	-0.3
Cc1[nH]c2ccccc2c1CCNC(=O)c1c(N)no[n+]1[O-]	-16.7	-2.7	i	-0.27
CC(Oc1c(Cl)cccc1Cl)C1=NCCN1 (centres undefined)	x	x	i	x
O=C(Nc1ncn[nH]1)c1ccc(Cl)cc1Cl	18.2	-7.2	i	1.2
O=C(Nc1ccsc1C(=O)NC1CC1)c1ccccc1	85.2*	-6.8	i	0.07
Cc1cc(N)n2ncc(-c3ccc(Cl)cc3)c2n1	32.4	10.6*	i	-0.55
CCOC(=O)N/N=C\c1ccc([N+](=O)[O-])s1	22.2	11.0*	i	-0.13
N/C(=N\OC(=O)C1CCCCC1)c1cccc([N+](=O)[O-])c1	23.3	-3.2	i	3.01*
CCOc1c(CNc2nnnn2C)cccc1OC	26.3	-2.5	i	-0.28
CCCOCCc1nnc(N)s1	x	x	i	-0.89
Cn1c(SCC(=O)O)nnc1-c1cccc(NC(=O)c2cccc3ccccc23)c1	x	x	i	-0.03
COc1ccc(C(=O)Nc2cccc(C(=O)NCc3ccco3)c2)cc1	66.7*	-7.4	i	x
SMILES	Insulin prom inh	Efa HMGR inh	HSV replic up	Insulin prom up
CCOc1ccc2[nH]c(=O)c(CN(CCc3ccccc3)C(=O)N3CCOCC3)cc2c1	26.7	-3.3	x	5.49*
Cc1cc([N+](=O)[O-])ccc1NC(=O)/C=C/c1cccs1	x	2.0	i	-0.28
O=C(c1cc(Cl)ccc1Cl)N1CCN(c2ccccn2)CC1	18.2	-9.4	i	0.53
NS(=O)(=O)c1cc(C(=O)OCC(=O)Nc2ccc(N3CCCCC3)cc2)ccc1Cl	x	x	i	-0.63
Nc1oc2ccc(F)cc2c(=O)c1C=O	-40.0	-1.8	i	1.43
CCN(CC)S(=O)(=O)c1cnccc1N1CCN(c2cccc(Cl)c2)CC1	-66.7	-0.2	i	-0.77
Cc1ccc(OCCn2cc(/C(N)=N/O)c3ccccc32)cc1C	x	3.5	i	-0.71
O=C(O)CCCCNS(=O)(=O)/C=C/c1ccccc1	x	-0.8	i	-0.02
CCNC(=O)N1CCN(C(=O)NCC)CC1	x	0.9	i	0.29
COc1ccc(C)cc1NC(=S)NC(C)c1ccc(OC)c(OC)c1 (centres undefined)	x	-4.3	i	-0.98
COC(=O)c1ccc(C2C(C#N)=C(N)Oc3cc(C)n(C)c(=O)c32)cc1 (centres undefined)	76.3*	-1.4	i	0.27
CCC(C)(C)C(=O)Nc1cc([N+](=O)[O-])ccc1Cl	18.8	0.1	i	-0.03
